Unmarked numbers belong to inactive results. No rule for the calls is given here.

The nature of this experiment: Vero 76 cell cytotoxicity, cytotoxicity control for VEEV inhibitor project, set 8 (AID 651735). As to conditions: Vero 76 cells viability; series mostly up to 50 µM; viability: at the top concentration.
The viability is a read-out of living cells in per cent, often relative to untreated cells. Take `CN(c1ccc(OCc2ccccc2)cc1)c1nc(=O)c2cccnc2s1`: the “viability” value was 83.4%. In the case of `CN1CCN(C)C(=Nc2ccc([N+](=O)[O-])cc2C(=O)Nc2ccccc2F)C1` it was 94.6%; in that of `COc1ccc(Nc2nc(=O)c3cccnc3s2)cc1`, 94.6%. Turning to `CN1CCN(C)C(=Nc2ccc([N+](=O)[O-])cc2C(=O)Nc2ccccc2)C1`, the “viability” value was 88.6%.

With `O=c1c2cc(F)c(F)cc2nc(CN2CCNCC2)n1-c1ccccc1`, the “viability” value is 99.6%. The value for `O=c1c2cc([N+](=O)[O-])ccc2nc(CN2CCCNCC2)n1-c1ccccc1` was 90.8%; that for `COc1ccc(NC(=O)c2cc([N+](=O)[O-])ccc2N=C2CN(C)CCN2C)cc1` was 101%. In the case of `CN1CCN(C)C(=Nc2ccc(C#N)cc2C(=O)Nc2ccccc2)C1` it was 91.2%.

For `O=c1c2cc([N+](=O)[O-])ccc2nc(CN2CCCNC2)n1-c1ccccc1`, the “viability” value was 91.1%. For `COc1ccc(CNc2nc(=O)c3cccnc3s2)cc1`, the “viability” value was 96.2%. In the case of `CCN1CCN(Cc2nc3ccc([N+](=O)[O-])cc3c(=O)n2-c2ccccc2F)CC1` it was 87.5%; in that of `CCN1CCN(C2c3ncccc3C(=O)N2c2ccccc2)CC1` (stereo not drawn), 95.4%. The value for `CCN1CCN(Cc2nc3ccc(-c4ccccn4)cc3c(=O)n2-c2ccccc2)CC1` was 89.5%.

For the origin of these results see PubChem BioAssay AID651735 (Southern Research Specialized Biocontainment Screening …, 2012).
